# The list is not random: actives were taken first. Their share in the collection is about 4.1%.
# Jurkat NFkB inh: inhibitors of the PMA/ionomycin-induced NF-kB reporter in Jurkat cells. PMA/ionomycin-induced NF-kB luciferase reporter, luminescence. inhibition, % at 4 µM. 0.53% of 330,000 active. AID 435003; in the data active = inhibition above about 50%
# Gli-Sufu block: antagonists of Gli-Sufu signaling. Sufu-KO-LIGHT fibroblasts, Gli luciferase reporter luminescence. inhibition, % at 5 µM. 0.74% of 340,000 active;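 active = inhibition above about 55%, limit read from the data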;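 note: 0% = DMSO-treated cells and 100% = wells with medium but no cells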
# KLF5 inhibitor: suppresses KLF5 promoter-driven expression; 0.23% of 290,000 active; inhibition, % at 5 µM; DLD-1 KLF5 promoter-luciferase reporter, luminescence;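 active = inhibition above a per-plate limit of that plate's mean compound inhibition plus 3 SD, cut at about 60% in these data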;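 note: 0% = DMSO wells and 100% = LY294002 at 200 µM; higher means less KLF5 promoter-driven luciferase light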
# Mdm2-MdmX inh: disrupts the human Mdm2-MdmX interaction; 3% of 330,000 active; SaOS-2 split-luciferase Mdm2/MdmX complementation, luminescence; O15151+Q00987; inhibition, % at 8 µM;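 active = inhibition of at least 50% at 8 µM in the primary screen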
# aSyn UTR inh: MLPCN primary screen, SNCA 5' untranslated region; alpha-synuclein 5'UTR reporter, inhibitor activity; inhibition, % (tested at 7.5 µM); AID 1813; 0.82% of 300,000 active; in the data active = inhibition above about 60%;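 note: H4 neuroglioblastoma cells stably carrying SNCA 5'UTR luciferase fusion; 0% = DMSO wells and 100% = positive control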
# 697 NFkB inh: inhibitors of the PMA/ionomycin-induced NF-kB reporter in 697 B cells; AID 435022; 0.33% of 330,000 active; 697 B-cell NF-kB luciferase reporter, 16 h; inhibition, % at 4 µM; in the data active = inhibition above about 35%
# Gli antag conf: confirmation of Gli-SUFU pathway antagonists; shares compounds with Gli-Sufu block; Sufu-KO-LIGHT cells, Gli luciferase reporter, luminescence; inhibition, % at 5 µM; 40% of 2,500 active;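 active = mean inhibition at 5 µM reaching about 45%, limit read from the data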;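 note: plate controls were DMSO-treated cells for no effect and wells lacking cells for full effect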
# Gli cytotox: counter-screen for Gli-SUFU antagonists: cytotoxicity; Sufu-KO-LIGHT cells cytotoxicity, ATP luminescence; shares compounds with Gli-Sufu block; 32% of 2,500 active; AID 651994; cytotoxicity, % at 5 µM;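 active = mean cytotoxicity at 5 µM above about 25%, limit read from the data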;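 note: cells exposed to compound overnight for roughly 16 to 18 hours; plate controls were DMSO wells with cells for no effect and medium without cells for full effect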
# Wnt3a cs: inhibits Wnt3a reporter, counter-screen for Gli-SUFU antagonists. 20% of 2,500 active. inhibition, % at 6.25 µM. Wnt-LIGHT cells, Wnt3a-driven luciferase reporter, luminescence. shares compounds with Gli-Sufu block;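 active = mean inhibition above about 25%, limit read from the data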
# * hit, by the source's call; x = no result shown.
SMILES,Jurkat NFkB inh,Gli-Sufu block,KLF5 inhibitor,Mdm2-MdmX inh,aSyn UTR inh,697 NFkB inh,Gli antag conf,Gli cytotox,Wnt3a cs
O=C(CSc1nnc(-c2ccc(Br)cc2)n1CCc1ccccc1)NC1CCS(=O)(=O)C1 (centres undefined),0.2,0.0,-25.2,14.1,6.3,6.3,x,x,x
COc1cc(C(=O)N/C(=C\c2cn(S(=O)(=O)N(C)C)c3ccccc23)C(=O)N2CCCC2)cc(OC)c1OC,5.0,38.3,-17.1,17.7,-0.6,-2.9,x,x,x
Cc1nn(C)c(C)c1/C=C/C(=O)c1ccc(Cl)cc1Cl,37.3,63.8*,16.2,8.2,-15.8,-17.6,63.2*,22.8,-5.2
C=CCCN(C(CC(C)C)C(=O)OC)S(=O)(=O)c1cc(Br)ccc1Br (centres undefined),10.3,50.9,x,14.6,19.3,17.8,19.2,21.9,16.5
COc1ccc(/C=C(/NC(=O)c2ccccc2)C(=O)N/N=C/c2ccc3c(c2)OCO3)cc1OC,x,83.8*,-19.2,x,x,x,18.4,-0.4,-7.0
CC1Cc2ccccc2N1C(=O)COC(=O)CCc1nc2ccccc2c(=O)[nH]1 (centres undefined),-8.0,6.1,-21.9,28.4,23.6,12.8,x,x,x
CN(C)c1ccc(C(=O)N2CCNC(=O)C2CC(=O)Nc2ccc(F)cc2)cc1 (centres undefined),13.2,95.3*,-18.5,23.3,-5.2,3.9,16.6,3.0,-6.1
CCc1nc2ccccc2c(NC(=O)CN2CCC(C)CC2)c1C,2.0,50.5,3.3,2.4,6.3,-21.1,18.3,8.3,-3.1
CC(NC(=O)c1ccco1)C(=O)OC(C)C(=O)NCc1ccccc1 (centres undefined),3.7,-5.0,0.8,30.2,16.1,10.9,x,x,x
O=C(Cn1ccc(C(F)(F)F)n1)N/N=C/c1ccc2c(c1)OCO2,-32.4,58.5*,-37.5,7.5,-33.3,-16.2,9.2,21.3,-67.9
O=C(CSc1nc2sc3c(c2c(=O)n1-c1ccccc1)CCCC3)NCc1ccco1,-1.7,64.0*,-2.7,27.6,21.4,-6.3,27.8,3.9,-8.1
CCOC(=O)CNC1CC(=O)N(c2ccc(Br)cc2)C1=O (centres undefined),-5.5,77.0*,-15.9,6.7,10.0,-10.6,15.0,14.0,-9.0
Clc1ccc2nc(C3CCN(Cc4nnnn4C4CCCCC4)CC3)[nH]c2c1,8.5,18.2,3.3,22.6,9.7,5.5,x,x,x
Cn1c(=O)c2[nH]c(CCCCc3nc4ccccc4[nH]3)nc2n(C)c1=O,x,13.9,x,x,x,x,x,x,x
COc1ccc(N2CCN(C3CCCN(S(=O)(=O)c4ccc(C)cc4C)C3)CC2)cc1 (centres undefined),2.9,59.8*,-26.7,9.1,-2.1,-31.0,20.6,7.4,-17.4
Cc1ccccc1/C=C1\CCCc2ccccc2C1=O,-130.8,-102.0,-85.9,-242.1,-241.3,-171.7,x,x,x
CCN(CC(=O)NCc1cccs1)C(=O)c1ccc(S(=O)(=O)Nc2ccccc2Cl)cc1,-6.4,4.2,x,11.6,x,16.3,x,x,x
CC(C)C[C@H](NC(=O)c1[nH]cnc1C(=O)N[C@H](C)c1ccccc1)C(=O)OCc1ccccc1,-1.5,-2.4,-9.5,-12.5,4.5,3.3,x,x,x
CC1(C)CC(=O)N(c2ccc(Cl)cc2Cl)C(=O)C1,15.2,68.5*,-40.4,19.0,4.2,16.5,7.0,4.5,-11.8
CC(O)CNc1nc2c(c(=O)n(C)c(=O)n2C)n1Cc1cccc(C(F)(F)F)c1 (centres undefined),-4.8,14.9,-12.1,0.2,-2.3,-5.0,x,x,x
O=C(NC(=S)Nc1nc(-c2cccc([N+](=O)[O-])c2)cs1)c1ccccc1Cl,-12.0,2.4,22.2,-2.9,-4.9,-46.4,x,x,x
O=C(CN1C(=O)c2ccccc2C1=O)Nc1ccccc1C(=O)NC1CCCCCC1,13.2,98.8*,-45.7,22.7,3.3,27.7,15.0,10.3,1.6
c1coc(C2=NC(c3ccco3)C(c3ccco3)N2)c1 (centres undefined),x,-10.0,x,x,x,x,x,x,x
CC(=O)NNc1ncnc2c1cnn2-c1ccccc1,9.9,57.1*,-8.5,-3.5,-6.5,2.5,19.8,31.2*,-9.7
S=C(NCCc1ccccc1)Nc1ccc(Cl)cc1Cl,4.6,65.3*,-11.0,9.0,-52.0,-1.3,13.4,10.3,-30.0
SMILES,Jurkat NFkB inh,Gli-Sufu block,KLF5 inhibitor,Mdm2-MdmX inh,aSyn UTR inh,697 NFkB inh,Gli antag conf,Gli cytotox,Wnt3a cs
Cc1ccc(NC(=O)COc2ccccc2C(N)=O)cc1S(=O)(=O)N1CCCCCC1,29.7,50.3,x,5.1,x,-4.9,48.4*,28.1*,-12.9
CN1/C(=C\C=N\NC(=O)c2cccnc2)C(C)(C)c2ccccc21,6.6,2.4,-5.8,11.7,-3.5,4.1,x,x,x
Cc1ccc2oc(=O)c3cc(C(=O)NCCN4CCN(C)CC4)sc3c2c1,-14.8,3.8,-13.4,-8.0,-1.2,-10.4,x,x,x
COc1ccccc1CCNC(=O)c1ccc(C)o1,-22.5,57.1*,-43.1,10.9,-17.9,-4.1,3.9,24.6,-1.0
COc1ccccc1NC(=O)c1ccc(Br)c(S(=O)(=O)N2CCCC2)c1,-6.5,17.2,-2.4,15.2,-19.5,-28.0,x,x,x
Cc1nnc(N/N=C/c2cc([N+](=O)[O-])c(N3CCC(C)CC3)cc2N2CCC(C)CC2)n1N,6.2,85.0*,44.4,16.3,-19.4,2.4,87.5*,36.4*,-22.3
O=C(COC(=O)c1ccc(Br)o1)Nc1ccc(N2CCOCC2)cc1,0.4,0.0,x,-7.1,x,24.4,x,x,x
CC(C)C(=O)NC(=S)/C=C1/N(C)c2ccccc2C1(C)C,31.7,55.7*,-13.0,27.6,-11.1,-12.6,57.4*,16.9,11.6
Cc1oc(-c2cc(F)cc(F)c2)nc1CN1CCSCC1,5.1,14.7,-14.4,-21.9,6.7,-13.1,x,x,x
CCC(C)NS(=O)(=O)c1ccc(S(=O)(=O)N2CCCC3(CCCCC3)C2)cc1 (centres undefined),32.5,52.7,-16.3,43.1,31.9,-11.4,42.8,25.6*,6.1
COc1ccc(CCC(=O)NCCS(=O)(=O)N2CCN(c3ccc(OC)cc3)CC2)cc1,-0.7,4.7,-5.8,12.8,13.0,-12.0,x,x,x
CC[n+]1c(/C=C/Nc2ccccc2)sc2ccccc21,-5.2,68.5*,-12.2,17.6,-83.5,16.4,81.3*,37.4*,29.8*
CCOC(=O)CSc1ncc(OC)c(=O)[nH]1,3.2,5.4,-10.4,4.1,-2.9,1.9,x,x,x
COc1cc(/C=C2/CC(C)OC2=O)c([N+](=O)[O-])cc1OC (centres undefined),-6.7,8.7,-4.8,2.5,-22.6,-17.5,x,x,x
O=C(CNC(=O)Cc1ccccc1)NCC(=O)OCc1ccccc1,20.3,98.7*,-23.9,-21.0,5.6,24.5,9.8,16.1,-11.3
